According to PubChem BioAssay (NCI):
About 83,000 compounds went through this panel and 20% of them were active in at least one assay; those are over-represented in the sample as a whole.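 In brief: 96-well plates, 48 h treatment, single concentration, percent growth endpoint.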 A number with no mark means an inactive call. The source made the active and inactive calls. The calls were made as follows: active = growth percent below 10; inactive = the rest.

System: HL-60(TB) leukemia
Test: NCI-60 one-dose screen, 48 h (100 = growth as untreated, 0 = no growth, -100 = all killed)
Conditions: 10 µM unless noted

Structure (SMILES) | growth
C#Cc1cccc(Oc2ccc(NC(=O)CCl)cc2)c1 | 0.122% [8.25 µM] (active)
COc1ccc(/C=C/C(=O)N2CCC(O)CC2)cc1OC1CCCC1 | 101%
CCCCCCCCCCCCCCCCCCOc1cccc(CC(=O)OCC[N+](CC)(CC)CC)c1 | 9.38% (active)
COc1cc(NCCCCN=C(N)NC(N)=NC(C)C)c2ncccc2c1 | 55.9%
COc1ccc(-c2nn(-c3cccc(Cl)c3)cc2-c2nc(N)[nH]c(=O)c2C#N)cc1 | 78.7%
O=S(O)c1cc(Cl)cc(Cl)c1OCc1ccccc1 | 109%
COc1ccc(/C=C(/C(=O)c2ccc(Cl)cc2)C(=O)C(F)(F)F)cc1 | 106%
CCOC(=O)c1ccoc1 | 118%
COc1ccc(Nc2nc(NCCNc3ccnc4cc(Cl)ccc34)nc(N3CCOCC3)n2)cc1 | 22.8%
COc1ccc2c(c1)c(-c1cc(-c3cn(C)c4ccc(OC)cc34)on1)cn2C | 101%
C/C(=C\CCc1ccoc1)CC/C=C(\C)CCCN1CCC(CO)CC1 | 17.2%
COc1cc2c(c(OC)c1OC)CCc1cnoc1-2 | 114%
CC1CC(O)CC(C)(C)C1 (stereo not given) | 80.8%
Cn1cc(-c2ccc3nc(-c4ccc(CC(=O)Nc5cc(C(C)(C)C)no5)cc4)cnc3c2)cn1 | 18.5% [30 µM]
CN1CCN(Cc2ccc(NC(=O)c3[nH]ncc3Nc3ccnc4ccnn34)cc2)CC1 | 45.5%
[Cl-].[Rh+3].c1ccc(-c2ccnc3c2ccc2c(-c4ccccc4)ccnc23)cc1.c1ccc(-c2ccnc3c2ccc2c(-c4ccccc4)ccnc23)cc1.c1ccc(-c2ccnc3c2ccc2c(-c4ccccc4)ccnc23)cc1 | 99.9%
O=c1ccn(Cc2cn(-c3c4ccccc4nc4ccccc34)nn2)c(=O)[nH]1 | 75.7%
CCCCCCCCCCCC[n+]1ccc2ccccc2c1 | -53.4% (active)
C=C1C(=O)O[C@H]2[C@H]1CC/C(Cn1cc(-c3ccc(OC)cc3)nn1)=C\CC[C@@]1(C)O[C@@H]21 | -35.2% (active)
CC(=O)Oc1cc2cnc3c4cc(OC(C)=O)c(OC(C)=O)cc4ccc3c2cc1OC(C)=O | -2.79% (active)

Structure (SMILES) | growth
Cc1ccc(C(=O)NCCNc2nccc(-c3c(-c4cccc(F)c4)nc4sccn34)n2)cc1 | 95.5%
COc1ccccc1N1CCN(CCn2c(=O)c3c(c4ccccc4n3C)n(C)c2=O)CC1 | 109%
CCC1(CC)NC(=O)c2c(c3ccc(Cl)c(Cl)c3n2C)C1C#N (stereo not given) | 91.3%
NS(=O)(=O)c1cc(=O)[nH]c(=O)[nH]1 | 114%
CC(=O)c1cc(C(=O)c2ccc3c(c2)Sc2ccccc2N3)n2ccccc12 | 14.3%
CCCCC(NC(=O)CN1C(=O)/C(=C/C(C)=C/c2ccccc2)SC1=S)C(=O)O (stereo not given) | 113%
C=CC(=O)NCc1cccc(Nc2ncc(Br)c(NCCCNC(=O)C3CCC3)n2)c1 | -50% (active)
CN1CCN(c2ccc(C(=O)Nc3n[nH]c4ccc(Cc5cc(F)cc(F)c5)cc34)c(NC3CCOCC3)c2)CC1 | -57.1% (active)
COc1ccc(-c2nc(Nc3nc4ccccc4[nH]3)nc(N)c2C#N)cc1 | 97.8%
CN(C)CCN1C(=O)c2cccc3c(N)ccc(c23)C1=O | -6.78% (active)
O=C1Nc2ccccc2/C1=C/C(=N/c1nnc(-c2ccccc2)s1)c1ccccc1 | -32.9% (active)
N=c1ccc2nc3ccc(N)cc3sc-2c1 | 0.816% (active)
CCOC(=O)c1c(C)nc2c(c1N)/C(=C/c1cc(OC)c(OC)c(OC)c1)C(=O)N2c1ccc(OC)cc1 | 28.2%
Cc1cccc2c1S/C(=C/c1ccc([N+](=O)[O-])cc1)C2=O | 101%
CN(C)CCN1C(=O)c2c(c3c4ccccc4n4c3c3c2c2ccccc2n3C2CC(O)C(O)C4(C)O2)C1=O (stereo not given) | 32.5%
Cc1nc2cc(Nc3nc(Nc4ccc(F)cc4)nc(N4CCCC4)n3)ccc2n1Cc1ccccc1 | -41.5% (active)
O=C(CN1C(=O)S/C(=C\C(Cl)=C\c2ccccc2)C1=O)NC1C=CS(=O)(=O)C1 (stereo not given) | -5.2% (active)
CC(C)(C)[Si](C)(C)OC1[C@@H](O[Si](C)(C)C(C)(C)C)[C@@H](CNC(=O)NC(=O)NC(=O)CI)O[C@H]1n1cnc2c(NC(=O)Nc3ccccc3)ncnc21 (stereo not given in full) | -67.1% (active)
COc1ccc(/C=N/C2=C(C#N)C(c3ccccc3)c3ccc4ccccc4c3O2)cc1 (stereo not given) | 1.71% (active)
COc1ccc(C2=NN(C=O)C(c3ccc(Oc4nc5c(c(=O)n(C)c(=O)n5C)n4C)c(OC)c3)C2)cc1 (stereo not given) | 90.3%
